{"source": "PubChem BioAssay", "key": {"[1]": {"assay": "liver-stage malaria parasite growth inhibition, primary screen, cell-based, HepG2, luciferase luminescence, HepG2 viability (AID 624349);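 as to all read-outs here: 100% = mean of DMSO negative control wells on the same plate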", "conditions": "P. berghei liver stage in HepG2, luciferase luminescence, concentration not given here; parasite load remaining: stronger effect = lower value; viability: measured here: HepG2 viability without parasites"}, "[2]": {"assay": "differential killing of epithelial or mesenchymal cells, primary screen, imaging, PC-3E GFP, TEM4-18 mCherry, co-culture (AID 1345086;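 active = compounds killing one labelled cell type while sparing the other, by normalised counts and ratio limits, not self-fluorescent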;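 as to all read-outs here: cells exposed to compound for 72 h before imaging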;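 as to red/green cell ratio (normalised): normalised mesenchymal count divided by normalised epithelial count so high means epithelial killing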)", "conditions": "imaging cell counts, at 1 µM; for red/green cell ratio (normalised): actives lie on both sides, counts scaled to control wells, 1 = unselective"}, "[3]": {"assay": "sensitizers of A549 cells to miR-34 induction, primary screen, imaging, A549 dox-inducible miR-34, nuclei and caspase counts (AID 1347080;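 active = compounds whose cell count with miR-34 switched on is under 0.7 times the count with it off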)", "conditions": "A549 miR-34 inducible, Hoechst nuclei count, 48 h"}, "[4]": {"conditions": "measured here: epithelial PC-3E GFP cell survival"}, "[5]": {"conditions": "measured here: mesenchymal TEM4-18 mCherry cell survival"}, "[6]": {"conditions": "stronger effect = lower value, cell number ratio, induced over uninduced"}, "[7]": {"conditions": "measured here: relative caspase fold change +Dox/-Dox"}, "[8]": {"conditions": "measured here: total cells with miR-34 induction, stronger effect = lower value"}, "[9]": {"conditions": "measured here: total cells without miR-34 induction"}}, "note": "“And” between values parts separate entries of the source, which are not always exact repeats. Identical values can stand only once. The source made the active and inactive calls. Rule as the data show it, unless noted: active = parasite load remaining mostly below about 12% (no sharp cut-off); inactive = mostly above about 10%.", "data": [{"smiles": "C[C@]12CCC(=O)C=C1C=CC1C2CC[C@@]2(C)C1CC[C@@]21CCC(=O)O1", "note": "(some centres not stated)", "values": [{"measurement": "parasite load remaining", "setting": "[1]", "result": "99.9% (inactive) and 38.4% (inactive)"}, {"measurement": "viability", "setting": "[1]", "result": "91.3% and 97%"}, {"measurement": "red/green cell ratio (normalised)", "setting": "[2]", "result": "0.76 (inactive)"}, {"measurement": "normalised cell number", "setting": "[2]; [4]", "result": 1.2}, {"measurement": "normalised cell number", "setting": "[2]; [5]", "result": 0.92}, {"measurement": "fold change", "setting": "[3]; [6]", "result": "0.895 (inactive)"}, {"measurement": "fold change", "setting": "[3]; [7]", "result": 1.44}, {"measurement": "cell count", "setting": "[3]; [8]", "result": 11200}, {"measurement": "cell count", "setting": "[3]; [9]", "result": 12500}]}, {"smiles": "Cc1nc(N)cc(C[n+]2csc(CCO)c2C)n1", "values": [{"measurement": "parasite load remaining", "setting": "[1]", "result": "58.2% (inactive)"}, {"measurement": "viability", "setting": "[1]", "result": 97.3, "unit": "%"}, {"measurement": "red/green cell ratio (normalised)", "setting": "[2]", "result": "0.91 (inactive)"}, {"measurement": "normalised cell number", "setting": "[2]; [4]", "result": 0.96}, {"measurement": "normalised cell number", "setting": "[2]; [5]", "result": 0.87}, {"measurement": "fold change", "setting": "[3]; [6]", "result": "0.946 (inactive)"}, {"measurement": "fold change", "setting": "[3]; [7]", "result": 4.78}, {"measurement": "cell count", "setting": "[3]; [8]", "result": 12800}, {"measurement": "cell count", "setting": "[3]; [9]", "result": 13500}]}, {"smiles": "CC1=C(C(=O)O)N2C(=O)[C@@H](NC(=O)C(N)c3ccc(O)cc3)[C@H]2SC1", "note": "(some centres not stated)", "values": [{"measurement": "parasite load remaining", "setting": "[1]", "result": "82.3% (inactive) and 62.8% (inactive)"}, {"measurement": "viability", "setting": "[1]", "result": "75.2% and 100%"}, {"measurement": "red/green cell ratio (normalised)", "setting": "[2]", "result": "1.2 (inactive)"}, {"measurement": "normalised cell number", "setting": "[2]; [4]", "result": 1.16}, {"measurement": "normalised cell number", "setting": "[2]; [5]", "result": 1.4}, {"measurement": "fold change", "setting": "[3]; [6]", "result": "0.948 (inactive)"}, {"measurement": "fold change", "setting": "[3]; [7]", "result": 3.02}, {"measurement": "cell count", "setting": "[3]; [8]", "result": 12000}, {"measurement": "cell count", "setting": "[3]; [9]", "result": 12700}]}]}
